For one compound, normalized growth results are on record in PubChem BioAssay AID1159580 (chemical genetic matrix, 2015).

Hit rate of the full screen: of about 5,500 compounds, about 2,000 (36%) were called active. About 18% were inconclusive and are not listed. The list shows a part of the results. Unmarked numbers belong to inactive results. No stated cut-off is given here; in the data, active means normalized growth mostly below about 0.91 (no sharp cut-off); inconclusive means no clear call, values can overlap the other calls; inactive means mostly above about 0.92.

The assay in a line: chemical genetic growth profiling, strain panel (AID 1159580).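 Further: tested at 20 µM; growth read once vehicle control cultures reached saturation at 30 °C; 1 = growth at the plate median or of vehicle wells.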 The note with it: S. cerevisiae deletion strains, growth OD.

Consider `C=C1C(=O)O[C@@H]2[C@H]3O[C@]3(C)CCC=C(C)CC[C@@H]12`, for which the normalized growth reads like this: (locus YAL040C, strain CLN3, stronger effect = lower value) 0.966; (locus YCL061C, strain MRC1 (second series), stronger effect = lower value) 0.96; (locus YDR363W, strain ESC2, stronger effect = lower value) 0.969; (locus YER002W, strain NOP16, stronger effect = lower value) 0.981; (locus YGR229C, strain SMI1, stronger effect = lower value) 0.822 (active); (locus YJR075W, strain HOC1, stronger effect = lower value) 0.906 (active). Also, the normalized growth (locus YMR307W, strain GAS1, stronger effect = lower value) is 0.766 (active); the normalized growth (locus YNL175C, strain NOP13, stronger effect = lower value) is 0.956; the normalized growth (locus YNL197C, strain WHI3, stronger effect = lower value) was 0.95; the normalized growth (locus YNL224C, strain SQS1, stronger effect = lower value) is 0.967; the normalized growth (locus YNL322C, strain KRE1, stronger effect = lower value) is 0.945; the normalized growth (locus YOR083W, strain WHI5 (second series), stronger effect = lower value) was 0.972. Further, under “locus YPL055C, strain LGE1, stronger effect = lower value”, the normalized growth is 0.945.
